Measured values as given in PubChem BioAssay (Tox21).
A number with no mark means an inactive call. Results filed as inconclusive are left out. Where a call stands in place of a potency, no number is given. Calls of active or inactive are those of the source. The call rests on the fitted dose curve.

Key:
[1] = molecular target: Acetylcholinesterase (Homo sapiens) (UniProt P22303); assay: Acetylcholinesterase (AChE) small molecule antagonists: colormetric cell-based qHTS assay (AID 1347395); further: nearly all actives have a fitted effect of over 30% in size
Acetylcholinesterase (Homo sapiens), sequence (P22303 whole entry, looked up): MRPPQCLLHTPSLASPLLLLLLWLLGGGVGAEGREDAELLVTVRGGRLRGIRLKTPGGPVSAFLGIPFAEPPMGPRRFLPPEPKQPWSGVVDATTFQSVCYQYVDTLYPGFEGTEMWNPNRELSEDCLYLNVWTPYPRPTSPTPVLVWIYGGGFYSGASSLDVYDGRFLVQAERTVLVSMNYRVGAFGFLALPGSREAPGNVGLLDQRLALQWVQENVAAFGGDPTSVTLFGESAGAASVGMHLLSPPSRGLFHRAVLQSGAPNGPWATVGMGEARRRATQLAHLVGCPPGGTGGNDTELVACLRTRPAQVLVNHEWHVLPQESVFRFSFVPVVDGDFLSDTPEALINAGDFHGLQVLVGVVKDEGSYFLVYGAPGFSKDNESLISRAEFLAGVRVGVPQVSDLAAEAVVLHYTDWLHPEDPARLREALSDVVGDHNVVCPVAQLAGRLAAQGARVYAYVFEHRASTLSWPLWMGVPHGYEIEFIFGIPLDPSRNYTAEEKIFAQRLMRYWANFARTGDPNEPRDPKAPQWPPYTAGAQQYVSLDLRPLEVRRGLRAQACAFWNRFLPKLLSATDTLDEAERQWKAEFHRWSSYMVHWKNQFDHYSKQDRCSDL
In short: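 Cells (SH-SY5Y, 2,000 per well) are seeded and left overnight at 37 C. Compound is added for 30 min, then DTNB and acetylthiocholine for a further 90 min at 37 C before absorbance-based thiocholine detection.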

[2] = molecular target: Acetylcholinesterase (Homo sapiens) (UniProt P22303); assay: Acetylcholinesterase (AChE) small molecule antagonists: enzyme-based qHTS assay (AID 1347397); conditions: Potency: AChE enzyme activity inhibition; outcome: AChE enzyme activity inhibition; further: nearly all actives have a fitted effect of over 55% in size
In short: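 Recombinant human AChE, dispensed at 50 mU/mL, was preincubated with Tox21 10K compounds or DMSO vehicle for 30 min at room temperature. DTNB plus acetylthiocholine was then added, and thiocholine was measured colorimetrically after a further 10 min.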

[3] = molecular target: Acetylcholinesterase (Homo sapiens) (UniProt P22303); assay: Acetylcholinesterase (AChE) small molecule antagonists: fluorescence cell-based qHTS assay (AID 1347398); conditions: Potency: AChE activity; outcome: AChE activity; further: nearly all actives have a fitted effect of over 50% in size; further: potency means the concentration at half of the fitted maximal effect
In short: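 Human SH-SY5Y cells were plated overnight at 37 C, exposed to compound for 30 min at 37 C, 5% CO2, then given acetylthiocholine plus Thiolite Green for 40 min at room temperature; thiocholine fluorescence (Ex/Em 490/520 nm) reports endogenous AChE activity.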

[4] = molecular target: Acetylcholinesterase (Homo sapiens) (UniProt P22303); assay: Acetylcholinesterase (AChE) small molecule antagonists: enzyme-based qHTS assay with human liver microsomes (AID 1347399); conditions: Potency: qHTS inhibition; outcome: qHTS inhibition; further: nearly all actives have a fitted effect of over 60% in size
In short: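 Recombinant human AChE (50 mU/mL in the enzyme mix) and human liver microsomes (0.25 mg/mL final) were preincubated with compound and NADPH (0.25 mg/mL final) for 30 min at 37 C. Acetylthiocholine/DTNB was then added; thiocholine was read colorimetrically after 10 min at room temperature.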

SMILES	Potency [1]	Potency [2]	Potency [3]	Potency [4]	activity, negative = inhibition [1]	activity change, negative = inhibition [2]	activity change, negative = inhibition [3]	activity change, negative = inhibition [4]
[Na+]	inactive	inactive	inactive	inactive				
C[C@H]1O[C@H](O[C@H]2[C@H](O)[C@@H](O)[C@@H](O[C@H]3[C@H](O)[C@@H](O)[C@H](O)O[C@@H]3CO)O[C@@H]2CO)[C@H](O)[C@@H](O)[C@@H]1N[C@H]1C=C(CO)[C@@H](O)[C@H](O)[C@H]1O	inactive	inactive	inactive	inactive				
CN1C(CSCC(F)(F)F)Nc2cc(Cl)c(S(N)(=O)=O)cc2S1(=O)=O (stereo not given)	inactive	inactive	inactive	inactive				
N#CCC(=O)O	inactive	inactive	inactive	inactive				
Nc1ccc(C(=O)O)cc1	inactive	inactive	inactive	inactive				
CC[C@H]1OC(=O)[C@H](C)[C@@H](O[C@H]2C[C@@](C)(OC)[C@@H](O)[C@H](C)O2)[C@H](C)[C@@H](O[C@@H]2O[C@H](C)C[C@H](N(C)C)[C@H]2O)[C@](C)(O)C[C@@H](C)CN(C)[C@H](C)[C@@H](O)[C@]1(C)O	inactive	inactive	inactive	inactive				
CCCCOCCOC(=O)COc1cc(Cl)c(Cl)cc1Cl	inactive	inactive	inactive	inactive				
O=c1[nH]c(=O)c2ccccc2o1	inactive	inactive	inactive	inactive				
CCN(CC)c1ccc(C(=O)c2ccccc2C(=O)O)c(O)c1	inactive	inactive	inactive	inactive				
Cc1cccc(O)c1	inactive	inactive	inactive	inactive				
O=C(O)Cc1ccc(Cl)cc1Cl	inactive	inactive	inactive	inactive				
COCC(C)O (stereo not given)	inactive	inactive	inactive	inactive				
Oc1c(I)cc(I)c2cccnc12	inactive	inactive	inactive	inactive				
c1ccc(Cc2ccccc2)cc1	inactive	inactive	inactive	inactive				
CC1=C(C(=O)O)N2C(=O)[C@@H](NC(=O)[C@H](N)C3=CCC=CC3)[C@H]2SC1	inactive	inactive	inactive	inactive				
Cc1cccc(O)c1C	inactive	inactive	inactive	inactive				
CC(C)[C@H](N)C(=O)OCCOCn1cnc2c(=O)[nH]c(N)nc21	inactive	inactive	inactive	inactive				
COc1ccc(C2CNC(=O)C2)cc1OC1CCCC1 (stereo not given)	inactive	inactive	inactive	inactive				
Oc1ccc(C2(c3ccc(O)c(C4CCCCC4)c3)CCCCC2)cc1C1CCCCC1	inactive	inactive	inactive	inactive				
COCC(=O)O	inactive	inactive	inactive	inactive				

SMILES	Potency [1]	Potency [2]	Potency [3]	Potency [4]	activity, negative = inhibition [1]	activity change, negative = inhibition [2]	activity change, negative = inhibition [3]	activity change, negative = inhibition [4]
CCCCOC(=O)CCS	inactive	inactive	inactive	inactive				
N[C@@H](C(=O)N[C@@H]1C(=O)N2C(C(=O)O)=C(Cl)CS[C@H]12)c1ccccc1					-0.844% [at 10.5 µM]	-0.554% [at 10.5 µM]	7.33% [at 10.5 µM]	-5.46% [at 10.5 µM]
C[Si](C)(C)Cl	inactive	inactive	inactive	inactive				
O=C1O[C@H](CO)[C@@H](O)[C@H](O)[C@H]1O	inactive	inactive	inactive	inactive				
C=C1C(C)(C)[C@@]2(Cl)C(Cl)[C@]1(Cl)C(Cl)(Cl)C2(Cl)Cl (stereo not given in full)	inactive	inactive	inactive	inactive				
CCC(C)Nc1ccc(NC(C)CC)cc1 (stereo not given)	inactive	inactive	40.7 µM (active)	inactive				
CC(C)=CCC/C(C)=C/C(=O)O	inactive	inactive	inactive	inactive				
COc1ccc(C(=O)CC(=O)c2ccc(C(C)(C)C)cc2)cc1	inactive	inactive	inactive	inactive				
O=C(c1ccc2c(c1)C(=O)OC2=O)c1ccc2c(c1)C(=O)OC2=O	inactive	inactive	inactive	inactive				
CN(C)CCCNCCC#N	inactive	inactive	inactive	inactive				
CCC[Si](OC)(OC)OC	inactive	inactive	inactive	inactive				
CCN1CCN(c2cc(-c3ccc(F)cc3)c3c(n2)CCCCCC3)CC1					2.78% [at 23.6 µM]	1.01% [at 23.6 µM]	7.25% [at 23.8 µM]	-1.12% [at 23.6 µM]
CCC(C)N (stereo not given)	inactive	inactive	inactive	inactive				
O=C(O)Cn1c(C(=O)Nc2nc(-c3ccccc3Cl)cs2)cc2ccccc21	inactive	inactive	inactive	inactive				
CCOC(OCC)OCC	inactive	inactive	inactive	inactive				
C=CCOC(=O)c1ccc(C(=O)OCC=C)c(C(=O)OCC=C)c1	inactive	inactive	inactive	inactive				
Oc1ccc2c(c1)OC[C@@H](N1CCC(O)(c3ccc(F)cc3)CC1)[C@H]2O	inactive	inactive	inactive	inactive				
Cc1ccc(C(=O)c2ccccc2)cc1	inactive	inactive	inactive	inactive				
[Cl][Nd]([Cl])[Cl]	inactive	inactive	inactive	inactive				
O=C(/C=C/c1ccc([N+](=O)[O-])cc1)c1ccccc1	inactive	inactive	inactive	inactive				

SMILES	Potency [1]	Potency [2]	Potency [3]	Potency [4]	activity, negative = inhibition [1]	activity change, negative = inhibition [2]	activity change, negative = inhibition [3]	activity change, negative = inhibition [4]
CCCCCCCC(=O)OCC(COC(=O)CCCCCCC)OC(=O)CCCCCCC	inactive	inactive	inactive	inactive				
Cc1cc(C)cc(N)c1	inactive	inactive	inactive	inactive				
O=C(O)CCCCCCCC(=O)O	inactive	inactive	inactive	inactive				
C=CN1CCCC1=O	inactive	inactive	inactive	inactive				
CCCCCCC	inactive	inactive	inactive	inactive				
CC1OC1C1CCC2(C)OC2C1 (stereo not given)	inactive	inactive	inactive	inactive				
O=C(c1ccccc1)c1cccc(O)c1	inactive	inactive	inactive	inactive				
OCCN(CCO)CCN(CCO)CCO	inactive	inactive	inactive	inactive				
CSCCC=O	inactive	inactive	inactive	inactive				
FC(F)(F)C(F)(F)C(F)(F)C(F)(F)CCI	inactive	inactive	inactive	inactive				
C(=C(c1ccccc1)c1ccccc1)c1ccccc1	inactive	inactive	inactive	inactive				
NC(=O)N(O)[C@@H]1COc2cc(OCc3ccccc3)ccc21	inactive	inactive	inactive	inactive				
CCCCNS(=O)(=O)c1ccc(C)cc1	inactive	inactive	inactive	inactive				
[Cl][Dy]([Cl])[Cl]	inactive	inactive	inactive	inactive				
Oc1ccc(O)cc1	inactive	inactive	inactive	inactive				
NC(Cc1c[nH]c2ccccc12)C(=O)O (stereo not given)	inactive	inactive	inactive	inactive				
OCCCCCCCl	inactive	inactive	inactive	inactive				
O=C(c1ccc(O)cc1O)c1ccc(O)cc1O	inactive	inactive	inactive	inactive				
O=C(c1ccccc1)c1ccccc1O	inactive	inactive	inactive	inactive				
CCOC(=O)CCCCCCCCC(=O)OCC	inactive	inactive	inactive	inactive				
